The results in this text go back to the supplement of paper PMC6607015.

Structures can show the parent of a compound that is named as a salt.

What all share (conditions): compound concentration in added solution (µM; 5 µl added to 20 µl cells): 10; 18 h
In experiment [1] the test system is A431. Briefly: LBPA endosome anti-LBPA integrated intensity (sum per cell), Z-score; higher = more LBPA staining. The essentials:
(§1)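 The data are Z-scores, normalised in AcuityXpress, of integrated LBPA or filipin intensity in each cell, either whole-cell or restricted to LBPA endosomes. HeLa MZ or A431 cells, 3,500 per well in 20 µl, were seeded onto 5 µl of 10 µM compound solution in duplicate 384-well plates and incubated 18 h. Fixed cells were stained and imaged, with intensities extracted by MetaXpress segmentation.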

The subject of experiment [2] is HeLa MZ. The description is as above. The essentials: as §1
The subject of experiment [3] is A431. Briefly: whole-cell filipin (free cholesterol) integrated intensity, Z-score; higher = more cholesterol staining. Put shortly:
as §1

Experiment [4] concerns HeLa MZ. The experiment is described as above. Put shortly: as §1
Experiment [5] concerns A431. Briefly: filipin (cholesterol) integrated intensity within LBPA endosomes, Z-score; higher = more cholesterol in LBPA endosomes. The essentials:
as §1

For experiment [6], the system named is HeLa MZ. The description is as above. Put shortly: as §1

For the compound `CCN(CC)CCNC(=O)c1cc(Cl)c(N)cc1OC` [Metoclopramide monohydrochloride], the entries for the “LBPA endosome anti-LBPA integrated intensity (z-score)” value in experiment [1] and in experiment [2] were -0.305 and 1.1, respectively. The results for the “whole-cell filipin (z-score)” value in experiment [3] and in experiment [4] were -0.595 and -0.234, respectively. Besides, the entries for the “filipin (z-score)” value in experiment [5] and in experiment [6] were -0.404 and 0.279, respectively.

Take `Oc1c(Cl)cc(Cl)c(Cl)c1Cc1c(O)c(Cl)cc(Cl)c1Cl` [Hexachlorophene]: the “LBPA endosome anti-LBPA integrated intensity (z-score)” value was -0.408 in experiment [1] and -0.818 in experiment [2]. Also, the “whole-cell filipin (z-score)” value in experiment [3] was -0.203; in experiment [4], -0.11. Besides, the “filipin (z-score)” value in experiment [5] was -0.443; in experiment [6] it was -0.32.

As to `CCC(C)(C)C(=O)O[C@H]1C[C@@H](C)C=C2C=C[C@H](C)[C@H](CC[C@@H]3C[C@@H](O)CC(=O)O3)[C@H]21` [Simvastatin], the “LBPA endosome anti-LBPA integrated intensity (z-score)” value in experiment [1] is -0.965; in experiment [2] it was -1.54. In addition, the “whole-cell filipin (z-score)” value in experiment [3] was -0.982; in experiment [4], -0.319. In addition, the “filipin (z-score)” value in experiment [5] is -0.637; in experiment [6], 0.381.

`CC[C@H](c1ccc(O)cc1)[C@@H](CC)c1ccc(O)cc1` [Hexestrol]: the “LBPA endosome anti-LBPA integrated intensity (z-score)” value is -0.48 in experiment [1] and -0.198 in experiment [2]. Besides, the results for the “whole-cell filipin (z-score)” value in experiment [3] and in experiment [4] were -0.492 and -0.508, respectively. Moreover, the “filipin (z-score)” value in experiment [5] was -0.435; in experiment [6], -0.383.

As to `CN(C)CCCC1(c2ccc(F)cc2)OCc2cc(C#N)ccc21` (configuration not stated) [Citalopram Hydrobromide], the results for the “LBPA endosome anti-LBPA integrated intensity (z-score)” value in experiment [1] and in experiment [2] were -0.329 and 1.58, respectively. Further, the results for the “whole-cell filipin (z-score)” value in experiment [3] and in experiment [4] were 0.204 and 0.212, respectively. The “filipin (z-score)” value was -0.352 in experiment [5] and 0.534 in experiment [6].

As for `CC1(C)S[C@@H]2[C@H](NC(=O)[C@H](N)c3ccc(O)cc3)C(=O)N2[C@H]1C(=O)O` [Amoxicillin], the “LBPA endosome anti-LBPA integrated intensity (z-score)” value in experiment [1] is -0.419; in experiment [2] it was 0.0287. Besides, the “whole-cell filipin (z-score)” value is -0.393 in experiment [3] and -0.0853 in experiment [4]. Besides, the “filipin (z-score)” value in experiment [5] was -0.524; in experiment [6], -0.539.

On to `O=C(NCC(O)CO)c1c(I)c(C(=O)NCC(O)CO)c(I)c(N(CCO)C(=O)CO)c1I` (configuration not stated) [Ioversol], for which the entries for the “LBPA endosome anti-LBPA integrated intensity (z-score)” value in experiment [1] and in experiment [2] were -0.561 and -1.26, respectively. The “whole-cell filipin (z-score)” value in experiment [3] is -0.43; in experiment [4] it was -0.621. For the same compound, the “filipin (z-score)” value in experiment [5] was -0.499; in experiment [6] it was -0.701.

Regarding `CC(C)NCC(O)c1ccc(O)c(O)c1` (single isomer, unassigned; (+)) [(+)-Isoproterenol (+)-bitartrate salt], the “LBPA endosome anti-LBPA integrated intensity (z-score)” value in experiment [1] is -0.327; in experiment [2], 0.363. The “whole-cell filipin (z-score)” value was -0.262 in experiment [3] and -0.346 in experiment [4]. For the same compound, the “filipin (z-score)” value was -0.516 in experiment [5] and -0.475 in experiment [6].

Regarding `CCOc1ccccc1OC(c1ccccc1)C1CNCCO1` (configuration not stated) [Reboxetine mesylate], the results for the “LBPA endosome anti-LBPA integrated intensity (z-score)” value in experiment [1] and in experiment [2] were -0.315 and 0.133, respectively. The “whole-cell filipin (z-score)” value in experiment [3] is -0.477; in experiment [4] it was -0.595. Moreover, the results for the “filipin (z-score)” value in experiment [5] and in experiment [6] were -0.205 and -0.384, respectively.

Turning to `CN(c1nccc(=O)[nH]1)C1CCN(c2nc3ccccc3n2Cc2ccc(F)cc2)CC1` [Mizolastine], the “LBPA endosome anti-LBPA integrated intensity (z-score)” value in experiment [1] was -0.6; in experiment [2], 0.425. Besides, the “whole-cell filipin (z-score)” value is -0.708 in experiment [3] and 0.222 in experiment [4]. Further, the “filipin (z-score)” value in experiment [5] was -0.551; in experiment [6], 0.0832.

Consider `CCN(CC)CCN[C@@H](C(=O)OCCC(C)C)c1ccccc1` [Camylofine chlorhydrate], for which the “LBPA endosome anti-LBPA integrated intensity (z-score)” value is -0.334 in experiment [1] and 0.886 in experiment [2]. Moreover, the “whole-cell filipin (z-score)” value in experiment [3] is -0.446; in experiment [4], -0.605. Also, the “filipin (z-score)” value in experiment [5] was -0.28; in experiment [6] it was 0.0537.

On to `COC(=O)C1=C(C#N)NC(C)=C(C(=O)OC(C)C)C1c1cccc([N+](=O)[O-])c1` (configuration not stated) [Nilvadipine], for which the “LBPA endosome anti-LBPA integrated intensity (z-score)” value is -0.407 in experiment [1] and -0.929 in experiment [2]. Further, the “whole-cell filipin (z-score)” value in experiment [3] was determined as 0.11; in experiment [4], 0.875. Moreover, the “filipin (z-score)” value in experiment [5] was -0.268; in experiment [6] it was -0.158.
